# Tests used:
# Details in all cases: concentration: 1 μM, replicates: in singlicate; n = 1
# CAMK2D = test system: CAMK2D
# CAMK2G = test system: CAMK2G
# CAMK4 = test system: CAMK4
# CAMKK1 = test system: CAMKK1
# CAMKK2 = test system: CAMKK2
# CASK = test system: CASK
# CDC2L1 = test system: T1, CDC2L1
# T1 construct: gene CDK11B
# CDC2L2 = test system: CDC2L2
# CDC2L5 = test system: T2, CDC2L5
# T2 construct: gene CDK13
# CDK11 = test system: T3, CDK11
# T3 construct: gene CDK19
# 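Note: KINOMEscan kinase panel screen.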
Compound,%Inh (CAMK2D),%Inh (CAMK2G),%Inh (CAMK4),%Inh (CAMKK1),%Inh (CAMKK2),%Inh (CASK),%Inh (CDC2L1),%Inh (CDC2L2),%Inh (CDC2L5),%Inh (CDK11)
COc1ccc(Nc2nccc(N3CCC(NC(=O)Nc4ccc5c(c4)OCO5)C3)n2)cc1 (centres unmarked) [GSK1379745],7%,20%,0%,29%,9%,5%,0%,0%,0%,46%
OCCOCCn1ccc2ncnc(Nc3ccc(Oc4cccc(Cl)c4)c(Cl)c3)c21,0%,0%,0%,0%,0%,0%,0%,0%,0%,0%
CNc1nccc(-c2c(-c3ccc(F)cc3)ncn2C2CCN(C)CC2)n1 [SB-222903],0%,0%,7%,0%,0%,11%,4%,13%,0%,0%
Cc1ccc(NC(=O)c2cccc(C#N)c2)cc1-c1ccc(C(=O)Nc2ccncc2)cc1 [GSK1398463],49%,26%,0%,15%,2%,7%,0%,14%,0%,5%
O=C(CCO)NCCn1ccc2ncnc(Nc3ccc(Oc4cccc(C(F)(F)F)c4)c(Cl)c3)c21,0%,0%,0%,0%,7%,0%,0%,0%,0%,0%
Nc1nccc2scc(-c3ccc4c(c3)CCN4C(=O)Cc3cc(F)ccc3F)c12 [GSK2587663],9%,23%,0%,5%,9%,22%,0%,6%,0%,61%
Cc1ccc(O)cc1Nc1cc(C(F)(F)F)nc2ccc(-c3ccncc3)cc12 [GW630823],2%,16%,0%,11%,16%,1%,17%,0%,0%,0%
Cl.c1ccc(Cn2ncc3cc(Nc4ncnc5ccccc45)ccc32)cc1 [GW273749],31%,25%,0%,3%,32%,5%,0%,19%,0%,4%
Nc1nc(-c2ccc3c(N)n[nH]c3c2)cc(N2CCC[C@@H](C(=O)Nc3ccccc3)C2)n1.O=C(O)C(F)(F)F.O=C(O)C(F)(F)F [GSK2288359],0%,22%,0%,11%,16%,5%,0%,19%,0%,0%
Cn1ccc2ncnc(Nc3ccc(Oc4cccc(Cl)c4)c(Cl)c3)c21,5%,8%,0%,11%,9%,9%,22%,5%,13%,5%
CC(C)(C)c1ccc(-n2cnc3c(N)ncnc32)cc1 [SKF-97263],2%,0%,0%,0%,0%,12%,0%,0%,0%,10%
FC(F)(F)c1ccc(-c2cc(-c3c[nH]nc3-c3ccccn3)ccn2)cc1 [GW599550],12%,27%,0%,11%,23%,0%,0%,26%,0%,17%
Cl.c1ccc(Cn2ccc3cc(Nc4ncnc5ccccc45)ccc32)cc1 [GW275568],24%,27%,0%,16%,29%,17%,23%,28%,0%,19%
CS(=O)(=O)CCNCc1ccc(-c2ccc3ncnc(Nc4ccc(OCc5ccccc5)c(Cl)c4)c3c2)o1.Cl [GW574783],4%,11%,0%,0%,0%,3%,0%,0%,0%,15%
CCn1c(-c2ccncc2)nc2cnccc21 [SB-735216],0%,0%,0%,0%,4%,5%,9%,0%,28%,18%
C[C@H]1CC[C@@H](C(=O)Nc2ccccc2)CN1c1cc(-c2ccc3c(N)n[nH]c3c2)nc(N)n1 [GSK2283293],3%,16%,0%,7%,15%,4%,0%,13%,0%,0%
Oc1ccc2ncnc(Nc3ccc(OCc4ccccc4)cc3)c2c1 [GI262866],1%,2%,0%,0%,0%,8%,0%,0%,0%,36%

# — PMC5540273 (PLoS ONE, 2017)
